Hits are enriched below; roughly 4.1% of the tested compounds scored in any of these assays.
NSD2 HMT inh – NSD2 (human) methyltransferase inhibition; NSD2 peptide methylation, AlphaScreen, 120 min; AID 743445; 310,000 tested, 0.54% active; inhibition, % at 12.5 µM; O96028; in the data active means inhibition above about 50%
ALR inh – human ALR oxidase inhibition via reduced H2O2; P55789; purified ALR, DTT oxidation, H2O2 HRP-luminol luminescence; inhibition, % (test concentration not listed); 290,000 tested, 3.8% active; AID 485317;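 active means mean replicate inhibition above about 79%, with every replicate also reaching it, limit read from the data; inconclusive means only one of the two criteria met; inactive means mean below limit and not every replicate reaching it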
PglD DTNB – blocks C. jejuni PglD acetyltransferase activity | purified PglD enzyme, DTNB colorimetric CoA detection | inhibition, % at 12.5 µM | 360,000 tested, 0.098% active | AID 602405; in the data active means inhibition above about 16%, passing the limit was not always enough; inconclusive means no clear call, values can overlap the other calls
CASP6 VEID inh – blocks human caspase-6 cleavage activity; P55212; purified caspase-6, Z-VEID-R110 cleavage fluorescence; inhibition, % at 12.5 µM; 350,000 tested, 0.53% active;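 active means mean inhibition across replicates at least about 35%, with every replicate also reaching that limit, limit read from the data; inconclusive means only one of the two criteria met; inactive means neither criterion met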;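 further: 0% = median of neutral control wells and 100% = no fluorescence left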
F508del corr – CFTR F508del correction in bronchial cells | CFBE cells, YFP halide quenching; stimulated with forskolin plus potentiator P3; % fluorescence drop versus neutral controls | activity (quench increase), % at 7.58 µM | 350,000 tested, 0.36% active;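 active means mean added fluorescence quench of at least 8% versus neutral control, with both replicates also reaching 8%; inconclusive means only one of the mean or replicate conditions met; inactive means mean below 8% and not both replicates reaching 8%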;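 further: cells transiently co-express mutant CFTR-F508del with the halide-sensitive YFP; corrector assay measuring rescue of mutant channel to the surface after 24 h compound exposure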
HIV Env fusion – HIV envelope-mediated fusion inhibition; HeLa-JRFL Env/CEM21 cell fusion, luciferase; inhibition, % at 12.3 µM; 360,000 tested, 1.1% active;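 active means mean replicate inhibition score of at least 50 and every replicate individually at or above 50; inconclusive means only one of the two criteria met; inactive means mean below 50 and not all replicates reaching 50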;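 further: 0% = plate neutral controls and 100% = maraviroc near 300 nM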
The depositor's hits bear a star; u = inconclusive; x = no result given; [ ] = remark or other dose.

SMILES	NSD2 HMT inh	ALR inh	PglD DTNB	CASP6 VEID inh	F508del corr	HIV Env fusion
COc1ccccc1OCC(=O)Nn1c(=S)[nH]c2ncccc2c1=O	-2	91*	5	-3	1	4
CCCCOc1ccc(C(=O)NCC(=O)N(C)CC(=O)Nc2ccc(N3CCOCC3)cc2)cc1	-1	41	-9	1	1	x
CC(C)Cc1c(O)nc(SCC(=O)Nc2ccc3c(c2)CCC3)[nH]c1=O	x	99*	x	1	2	x
C=CCn1c(SCC(=O)NCCc2ccccc2)nc2c([nH]c3ccccc32)c1=O	1	-3	3	-5	1	57*
COC(=O)CSC1=C(C#N)C(c2ccc(F)cc2)CC(=O)N1 (stereo unspecified)	x	x	-1	-1	2	14
Cc1cc(C(=O)COc2ccc(-c3nnco3)cc2)c(C)n1Cc1ccccc1	0	-1	1	x	x	65*
COc1ccccc1CNc1nc2ccccc2n1CCN1CCCCC1	3	98*	-2	x	x	-90
Cc1nc2cc(Br)ccc2c(=O)n1Cc1cccc(O)c1	x	x	4	2	-1	-3[16.7 µM]
Cc1ccc(S(=O)(=O)Nc2ccc3c(c2)CC(=O)N([C@@H](C)CO)C[C@@H](C)[C@@H](CN(C)Cc2ccc(Cl)c(Cl)c2)O3)cc1	x	x	0	0	11*	-14[16.7 µM]
Oc1ccc(-c2n[nH]c(=S)n2Cc2ccccc2)cc1	-1	97*	-2	x	x	x
NC(=O)SCC(=O)Nc1ccccc1C(=O)O	2	94*	2	0	1	16
C[C@@H]1CN([C@H](C)CO)C(=O)Cc2cc(NC(=O)Nc3cccc4ccccc34)ccc2O[C@@H]1CN(C)S(=O)(=O)c1ccc(Cl)cc1	x	x	x	-1	-6	x
COc1cc2c(cc1OC)C(=O)C(c1ccc3c(c1)OCO3)CC2 (stereo unspecified)	-1	x	2	x	2	-21
COc1ccc(S(=O)(=O)N(C)C[C@@H]2OCCCC[C@H](C)Oc3ccc(NS(=O)(=O)c4c(C)noc4C)cc3C(=O)N([C@H](C)CO)C[C@H]2C)cc1	x	x	-2	-1	0	-23[16.7 µM]
S=c1[nH]nc(CSc2nc3ccccc3s2)o1	-1	99*	-3	x	x	x
C[C@H]1CN([C@@H](C)CO)S(=O)(=O)c2ccc(C3=CCCCC3)cc2O[C@H]1CN(C)C(=O)CN(C)C	x	x	6	3	0	-2[16.7 µM]
CC(=O)NC[C@H]1[C@@H](c2ccc(C3=CCCC3)cc2)[C@@H](CO)N1C(=O)C1CCC1	x	x	x	-3	0	x
CC1(C)CC(=O)C2=C(C1)Nc1ccccc1NC2c1ccc2c(c1)OCO2 (stereo unspecified)	26	99*	1	x	x	-106
CCN(CC)S(=O)(=O)c1ccc(N2CCOCC2)c(NC(=O)c2ccco2)c1	1	3	2	3	4	58*
O=C(CSc1cccc[n+]1[O-])Nc1ccc2c(c1)OCCO2	-1	87*	x	2	3	6
Cc1ccccc1S(=O)(=O)N1C[C@H](O)COC[C@H]2O[C@@H](CC(=O)N3CCN(C)CC3)CC[C@@H]21	x	x	-2	0	1	11[16.7 µM]
Cn1c(N)c(C(=O)NCc2ccccc2)sc1=S	2	81*	-3	x	x	-18
CCc1cc2c3c(c1)C(C)CC(C)(C)N3C(=O)/C2=C1\SC(=O)NC1=O (stereo unspecified)	31	97*	2	8	3	-2
C[C@H](NC(=O)C[C@H]1C[C@H]2c3cc(NC(=O)Cc4ccncc4)ccc3O[C@H]2[C@@H](CO)O1)c1ccccc1	x	x	-1	-2	-1	-6[16.7 µM]
Cn1c2ccccc2c2c(C(=O)N3CCN(c4ccccc4)CC3)cn(C3CCCC3)c(=O)c21	-3	2	-2	x	x	-46
SMILES	NSD2 HMT inh	ALR inh	PglD DTNB	CASP6 VEID inh	F508del corr	HIV Env fusion
C[C@H]1CN([C@@H](C)CO)C(=O)c2cc(-c3cncnc3)cnc2O[C@H]1CN(C)C(=O)Cc1ccccc1	x	x	6	-5	-1	-15[16.7 µM]
CO[C@H]1CC[C@@H]2CCOc3ccc(C#N)cc3C(=O)N(C)C[C@@H](C)C(=O)N(C)C[C@@H]1O2	x	x	-6	-1	x	5[16.7 µM]
C[C@@H]1CCCCO[C@@H](CN(C)S(=O)(=O)c2ccc(F)cc2)[C@@H](C)CN([C@@H](C)CO)C(=O)c2cc(NC(=O)CCC(F)(F)F)ccc2O1	x	x	-1	0	0	-6[16.7 µM]
COc1ccc(S(=O)(=O)N2C[C@@H](O)COC[C@@H]3O[C@H](CC(=O)NCCN4CCCCC4)CC[C@H]32)cc1	x	x	1	x	4	x
O=C(NCc1n[nH]c(=S)n1-c1ccccc1)c1ccc(S(=O)(=O)N2CCOCC2)cc1	-3	91*	-3	x	x	-63
O=C(Nc1ccc2snnc2c1)N1CCSCC1	-1	93*	2	x	x	-27
COc1ccccc1NC(=O)CSc1nnc(-c2ccccn2)n1Cc1ccco1	4	97*	5	x	x	25
O=C(C[C@H]1CC[C@@H](NC(=O)c2cccnc2)[C@H](CO)O1)NCc1ccncn1	x	x	1	1	-3	1[16.7 µM]
COc1ccc(CNC(=S)Nc2ccc3nc(N4CCOCC4)cc(C)c3c2)cc1	-3	99*	x	0	x	-7
Cc1ccc(C2(C)NC(=O)N(CC(=O)c3ccc4c(c3)OCCO4)C2=O)cc1 (stereo unspecified)	-2	3	3	6	-3	x
Cc1c(NC(=S)N/N=C/c2cccc(O)c2)c(=O)n(-c2ccccc2)n1C	-2	u	0	x	x	-18
